# Measured values from the supplement of paper PMC6555819.
# Columns and labels:
# Assay in all cases: PBM binding z-score (relative to random genomic background probes); higher = stronger binding; sequences stand for … in GC…GCGATTGACAGCGTAGAATGAAGG
# [1] = system: FXR:RXRa (NR concentration 270 nM, RXRa partner concentration 90 nM)
# Summary of the method: (§1)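 The probes on custom Agilent 4×180K protein-binding microarrays were double-stranded, with 34-nt variable regions bearing direct-repeat seeds, single-nucleotide variants, half-site ablations and random human genomic background sequences. Incubation lasted 1 h with ligand-free nuclear receptor dimers in PBS pH 7.4, 2% milk, 0.02% Triton X-100, 1 mM DTT, 0.2 mg/mL BSA and 0.4 mg/ml salmon testes DNA. Antibodies against each partner (one per run) detected bound dimers, and fluorescence scans were regression-normalized. Binding z-scores take the random background probes as reference.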
# [2] = system: LXRa:RXRa (NR concentration 270 nM, RXRa partner concentration 90 nM)
# Summary of the method: as §1
# [3] = system: LXRa homodimer (NR concentration 270 nM)
# Summary of the method: as §1
# [4] = system: LXRb:RXRa (NR concentration 270 nM, RXRa partner concentration 90 nM)
# Summary of the method: as §1
# [5] = system: LXRb homodimer (NR concentration 270 nM)
# Summary of the method: as §1
# [6] = system: PPARa:RXRa (NR concentration 270 nM, RXRa partner concentration 90 nM)
# Summary of the method: as §1
# [7] = system: PPARg:RXRa (NR concentration 180 nM, RXRa partner concentration 90 nM)
# Summary of the method: as §1
# [8] = system: PPARg:RXRa 270nM:90nM, anti-RXR (NR concentration 270 nM, RXRa partner concentration 90 nM)
# Summary of the method: as §1
# [9] = system: PPARg:RXRa 30nM:10nM, anti-RXR (NR concentration 30 nM, RXRa partner concentration 10 nM)
# Summary of the method: as §1
# [10] = system: PPARg:RXRa 90nM:30nM, anti-RXR (NR concentration 90 nM, RXRa partner concentration 30 nM)
# Summary of the method: as §1
# [11] = system: PPARg:RXRa DBDmut IVT, anti-RXR (DBD mutation: RXRa K156A/R161A, NR concentration 270 nM, RXRa partner concentration 90 nM)
# Summary of the method: as §1
# [12] = system: PPARg:RXRa IVT, anti-PPARg (NR concentration 270 nM, RXRa partner concentration 90 nM)
# Summary of the method: as §1
# [13] = system: PPARg DBDmut:RXRa IVT, anti-PPARg (DBD mutation: PPARg1 K132A/R137A, NR concentration 270 nM, RXRa partner concentration 90 nM)
# Summary of the method: as §1
# [14] = system: PPARg DBDmut IVT, anti-PPARg (DBD mutation: PPARg1 K132A/R137A, NR concentration 270 nM)
# Summary of the method: as §1
# [15] = system: PPARg homodimer (NR concentration 180 nM)
# Summary of the method: as §1
# [16] = system: PXR:RXRa (NR concentration 270 nM, RXRa partner concentration 90 nM)
# Summary of the method: as §1
# [17] = system: PXR homodimer (NR concentration 270 nM)
# Summary of the method: as §1
# [18] = system: RARa:RXR (NR concentration 270 nM, RXRa partner concentration 90 nM)
# Summary of the method: as §1
# [19] = system: RARa homodimer (NR concentration 270 nM)
# Summary of the method: as §1
# [20] = system: RARb:RXRa (NR concentration 270 nM, RXRa partner concentration 90 nM)
# Summary of the method: as §1
Sequence,PBM binding z-score [1],PBM binding z-score [2],PBM binding z-score [3],PBM binding z-score [4],PBM binding z-score [5],PBM binding z-score [6],PBM binding z-score [7],PBM binding z-score [8],PBM binding z-score [9],PBM binding z-score [10],PBM binding z-score [11],PBM binding z-score [12],PBM binding z-score [13],PBM binding z-score [14],PBM binding z-score [15],PBM binding z-score [16],PBM binding z-score [17],PBM binding z-score [18],PBM binding z-score [19],PBM binding z-score [20]
CCTTACGGATCACGAGGTTATAGCACGACGAGCG,0.639,1.1,0.818,1.11,0.481,1.48,1.06,0.294,0.0325,0.104,0.221,0.106,-0.412,0.232,1.02,1.02,0.695,1.36,0.995,0.621
TAGCCTAGGTCATTGGGCCAGGATAGTACGCATC,3.92,3.17,0.159,1.47,-0.488,3.6,3.36,3.58,0.83,2.29,2.04,3.75,0.235,0.25,0.798,1.05,-0.39,1.99,-0.0581,3.49
CAAACTAGGTCAAGGTCAAAGGCGGTTTGTGCCA,6.43,5.36,3.25,4.34,1.01,5.91,9.82,8.02,6.66,8.34,8.62,8.69,1.56,1.08,4.11,4.86,2.19,5.36,1.25,5.02
GCTAGTTGGTCAGTAAAAGGTCATACACCGGTCG,3.17,4.37,5.64,3.93,0.896,4.45,2.95,4.03,2.15,3.55,0.651,2.38,-0.0949,-0.0441,3.01,4.5,1.09,5.05,1.09,3.94
AGAGTGAGGTTATTAAGATCAGGGAATTGCGGTC,1.77,1.58,0.813,1.94,0.987,2.46,0.616,1.31,0.245,1.12,0.817,0.889,0.661,0.468,2.05,1.43,1.67,1.5,1.44,1.7
TCTATTAATTGATTAGGGCAACCGAAACAGCGGA,0.209,0.405,1.09,0.283,0.631,0.559,0.157,1.87,3.6,2.5,1.84,1.09,0.728,1.07,2.22,0.386,1.53,0.419,2.52,0.75
ATCTCTAGGTAACCAAGTTCAGTGCATGCCGAAC,0.755,1.14,0.876,0.833,0.777,1.38,0.901,0.936,0.401,0.474,3.99,3.29,0.293,0.732,0.815,2.2,2.24,1.03,0.856,1.37
CAAACTAGGTCAAGGTCAAAGTTGGTTTGTGCCA,7,5.55,4.19,4.77,1.48,6.04,9.87,7.82,6.98,8.52,8.46,8.73,4.69,4.12,4.93,5.28,2.75,5.45,1.94,5.19
GCAGACAGGTGAAACGCAGGTAATTCAGGGTGGC,-0.0187,-0.113,-0.552,-0.337,-1.33,0.845,0.419,-0.127,-0.526,-0.551,0.893,0.576,-0.406,-0.569,0.0586,-0.158,-0.351,0.462,-0.448,0.697
ACAGACAGGTGAGTGAAGATAACTCAGCTGGACG,-0.343,-0.53,-0.558,-0.776,-0.749,-0.453,0.887,-0.267,0.137,-0.0703,0.148,0.126,0.243,0.332,-0.119,-0.523,-0.597,-0.226,0.147,0.137
TCTAGTTGTTCACGGAGGTCACACACGACGGGTA,2.82,3.29,2.83,3.17,0.94,3.66,1.84,2.89,3.43,3.07,1.73,2.51,0.302,1.32,2.67,4.27,1.07,4.45,1.31,3.37
CCAGACAGGTCAAAGGTAACTCAGTCTGGTACGC,6.4,4.97,0.903,4.17,0.453,5.83,7.89,7.43,6.13,8.02,3.48,3.96,-0.0161,0.672,2.75,4.5,0.483,6.08,0.857,4.52
CAAATTAGGTCACGAAAGGTCAAAGTCGAATGAC,7.62,8.19,7.52,7.45,3.07,6.87,10.1,8.6,6.67,8.69,8.68,8.9,4.28,2.39,5.32,7.26,2.64,7.69,3.07,5.8
